Our source for the INHIBITION values is ChEMBL document CHEMBL4513216, “Probing the Open Global Health Chemical Diversity Library for Multistage-Active Starting Points for Next-Generation Antimalarials” (ACS Infect Dis, 2020).

Screen size: about 69,000 compounds; about 8,600 (12%) showed an effect of 50% or more. Only a selection was taken, and strong results are over-represented in it overall.

The assay has as its system Plasmodium berghei. Description: Screen against P. berghei liver stage (PbLuc), transformed with Luciferase, at 10uM. Type of assay: functional, HepG2. The following applies: tested at 10 uM.
For `Cc1noc(C)c1CN1C[C@@H]2C[C@@H](C)O[C@@H]2C1`, the INHIBITION is given as -10.2%.
The result for `CC(C)c1ocnc1C(=O)NC(c1nnc2n1CCNCC2)C(C)C` (configuration not stated) reads 65.5%; that for `CC(C(=O)NCCN1CCCCC1)n1cncn1` (configuration not stated), -5.07%; that for `Cc1nc2ccccc2n1CCNCc1cccc(C#N)c1`, 17.5%.
The result for `CCc1ccc2c(C3CN(S(C)(=O)=O)C3)ncn2c1` reads 40.8%; that for `Cc1c(C)n(Cc2ccncc2)c2nc3c(c(N)c12)CCCCC3`, 70.3%; that for `CCN1C(=O)CC[C@@H]2[C@H]1CCN2S(=O)(=O)Cc1ccc(C)cc1`, 45.2%.
On to `CCOCCN1CCN(CC(=O)N2CCC2)CC1CC` (configuration not stated), for which the INHIBITION came to -20.2%.
On to `OC1CCN(CCCNc2nccc(C3CCCC3)n2)CC1`, for which the INHIBITION is 31.4%.
In the case of `O=c1c2cn[nH]c2nc(SCCN2CCCC2)n1-c1ccccc1`, the INHIBITION is listed as 17.7%.
The result for `O=C(c1cc[nH]n1)N(Cc1ccc(F)cc1)CC1CC1` reads -24%; that for `CNC(=O)c1cccc(CNC(C)c2ccc(F)cc2N(C)C)c1` (configuration not stated), 66.8%.
Regarding `CCc1nc(CN(C)C2CCN(CCn3cccn3)C2)no1` (configuration not stated), the INHIBITION is 14.1%.
The result for `O=C(CCN1C(=O)CCC1=O)Nc1cnn(-c2ccccc2Cl)c1` reads 28.5%.
The result for `O=C(CN1CCCC(c2noc(C3CC3)n2)C1)N1CCCC1` (configuration not stated) reads 15.6%.
The result for `Cn1ccnc1CN1CCC2(COCCN(Cc3ccsc3)C2)C1` (configuration not stated) reads 25.1%; that for `Cc1oc(-c2ccsc2)nc1CC(=O)NCCCS(C)(=O)=O`, 5.05%.
As to `CCn1nc(C)c(CN(Cc2ccccn2)Cc2ccccc2Cl)c1C`, the INHIBITION was determined as 50.8%.
To `Cc1csc(CNC(=O)N(C)Cc2ccncc2)n1` belongs -53.6835%; to `CC(NCC(=O)NCC(=O)Nc1ccc(F)cc1)c1cccs1` (configuration not stated), 0.734%.
On to `Fc1cnc(N2CCC3(COCc4cnc(NCC5CC5)nc43)C2)nc1` (configuration not stated), for which the INHIBITION was -53.2%.
To `Cc1nn(C)cc1C(=O)NCc1csc(C2CC2)n1` belongs 18.3%; to `O=C(C1=CCCC1)N1C[C@H]2CCC[C@@]2(COCc2ccncc2)C1`, 47.9%; to `Cc1nn(C)c(N(C)C)c1CNC(C)c1cccc(OC(C)C)c1` (configuration not stated), 27.4%.
With `CC(C)(C)c1nc(CN(Cc2cccs2)C2CCS(=O)(=O)C2)cs1` (configuration not stated), the INHIBITION turned out to be 59.4%.
Turning to `Cc1cc(NS(=O)(=O)c2ccc(C(=O)O)cc2F)ccc1F`, the INHIBITION was found to be -2.33%.
The result for `CCc1nc(NCCCn2cccn2)c2c(n1)c(C)nn2C` reads 10.3%; that for `Cc1ccc2c(c1)CN(C(=O)c1ccncc1)C(CN(C)C)CO2` (configuration not stated), -23.8%; that for `CN1CCC(O)(CNCc2ccc(F)c(C(F)(F)F)c2)CC1`, 48.4%.
To `O=C(C1CCOCC1)N1CC[C@@H](O)[C@@H]1Cc1ccncc1` belongs -2.35%.
To `O=C(CCC(=O)N1CCCC1c1ccsc1)N1CCOCC1` (configuration not stated) belongs 7.24%; to `COc1cccc(OCC(=O)N(C)c2cccnc2)c1`, 53.7%; to `Cc1n[nH]c(C)c1C1COCCN1C(=O)c1ccc(Cl)o1` (configuration not stated), -0.482%.
Consider `O=C(CCn1cncn1)NCC1CCS(=O)(=O)C1` (configuration not stated), for which the INHIBITION is listed as 84.2%.
On to `CC(=O)Nc1nc(C(=O)NCc2ccc(N3CCCC3)nc2)cs1`, for which the INHIBITION was found to be 13.3%.
As to `CCN1CCN(C(=O)C(C)n2cc(Br)cn2)CC1` (configuration not stated), the INHIBITION is reported as 21.7%.
Turning to `Cc1nc(CN2CCC3(CCCO3)CC2)c2ccccn12`, the INHIBITION is recorded as 53.6%.
Take `CCOCC1CN(C(=O)C2CCOCC2)Cc2cnn(C)c21` (configuration not stated): the INHIBITION was determined as 59.9%.
With `Cc1cc(C2CCCN(S(=O)(=O)c3cn[nH]c3)C2)ccn1` (configuration not stated), the INHIBITION was found to be 19.6%.
To `Cn1cc(C(=O)N2CC[C@@H]3[C@@H]2CCN3Cc2cccc(F)c2)cn1` belongs 43.2%; to `COC(=O)CC1CCN(C(=O)c2ccc(C)cc2)CC1`, 28.7%; to `COc1cccc(CCC(=O)N2CCN(CC(C)(C)O)CC2)c1`, 4.3%.
To `Cc1cc(NC(=O)C(C)Cn2cc(Br)cn2)no1` (configuration not stated) belongs 67.1%; to `COc1cccc(CNC(=O)CC2CSc3nc(C)c(C)c(=O)n32)c1` (configuration not stated), 27%.
`Cn1cc(NC(=O)c2cc3c(s2)CCCC3)cn1`: the INHIBITION turned out to be -179%.
As for `CN(C)Cc1csc(-c2nccn2Cc2ccc(C(=O)O)cc2)c1`, the INHIBITION is 37.4%.
The result for `CNc1snc(C)c1C(=O)N1CCCC(n2cccn2)C1` (configuration not stated) reads 46.2%.
Turning to `CC(=O)N1CCCC1c1ccc(CN2CCOCC2)cn1` (configuration not stated), the INHIBITION was determined as 35.625%.
As for `Cc1cccc(C2CCCN2C(=O)CCS(C)(=O)=O)c1C` (configuration not stated), the INHIBITION turned out to be -8.84%.
`CC(C)OCCCNC(=O)CN1C=Nc2ccccc2S1(=O)=O`: the INHIBITION was 12.7%.
The result for `Cc1ccc(-c2cc(C(=O)O)sn2)cc1` reads -21.9%; that for `CCc1ncc(C(=O)NCCN2CCNC2=O)cn1`, 22.285%.
